# Measured values taken from PubChem BioAssay (NCATS).
# Inconclusive results are not listed. Entries that show only a call come without a potency. Calls of active or inactive are those of the source. Calls come from the whole dose curve; as a rule, active = well fitted inhibition curve with a large enough effect; inconclusive = small, poorly fitted or top-dose-only effect; inactive = flat fitted curve, though single readings scatter.
# System: JCK
# Experiment: qHTS profiling for inhibitors of Plasmodium falciparum proliferation (AID 504749); note: nearly all actives have a fitted effect of over 60% in size
# Details: P. falciparum in erythrocytes, SYBR Green DNA, 72 h; series mostly up to 28.7 µM
# Outline: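 P. falciparum-infected erythrocytes (0.3% parasitemia, 2.5% hematocrit final) were exposed to compounds for 72 h at 37 C in 5% CO2, then lysed with SYBR Green buffer overnight at room temperature; parasite DNA fluorescence was normalized to artemisinin and DMSO controls.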
row,Structure (SMILES),Potency
1,C=CCN=C=S,inactive
2,OC(c1ccccc1)(c1ccccc1)C1CN2CCC1CC2 (stereo not drawn),inactive
3,CCOc1ccc2c3c1O[C@H]1[C@@H](O)C=C[C@H]4[C@@H](C2)N(C)CC[C@@]341,inactive
4,Cc1sc2ccccc2c1CC1=NCCN1,inactive
5,O=C1CN=C(c2ccccc2)c2cc(Cl)ccc2N1CC1CC1,inactive
6,O=c1c2ccccc2[se]n1-c1ccccc1,inactive
7,CC12NC(Cc3ccccc31)c1ccccc12 (stereo not drawn),inactive
8,c1ccc2cc(CC3=NCCN3)ccc2c1,inactive
9,C[C@@H](Cc1ccccc1)NCCC(c1ccccc1)c1ccccc1,inactive
10,CCCN1CCCC2Cc3[nH]ncc3CC21 (stereo not drawn),inactive
11,Oc1cc(Cl)c(Cl)cc1Cl,inactive
12,CN1CCCC(=C(c2cccs2)c2cccs2)C1,inactive
13,CN1[C@@H]2CC[C@H]1CC(OC1c3ccccc3CCc3ccccc31)C2 (stereo partly drawn),inactive
